MazF activator = increases E. coli MazEF RNase cleavage of RNA; P0AE70; FAM/BHQ RNA-DNA oligo cleavage fluorescence, 5 h; activation, % at 20 µM; 0.32% of 350,000 active; in the data active = activation above about 50%
Target sequence (P0AE70 whole entry, looked up): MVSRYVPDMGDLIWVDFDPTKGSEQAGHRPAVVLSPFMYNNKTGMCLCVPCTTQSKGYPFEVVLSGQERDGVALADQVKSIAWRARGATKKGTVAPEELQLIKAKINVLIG
PrPC TRFRET = cell surface PrPC inhibition, primary TR-FRET screen; P04156; TR-FRET read-out; inhibition, % at 13.8 µM; 0.43% of 370,000 active; AID 720596; in the data active = inhibition above about 24%; note: 0% = median of the test wells and 100% = reference compound wells
PrP 5UTR inh = inhibition of PrP 5' UTR reporter expression | cell-based PrP 5' UTR mRNA reporter, plate reader | inhibition, % (concentration not given with the values) | 0.35% of 340,000 active; in the data active = inhibition above about 52%; note: 0 = median of the neutral control wells
BJeLR viability = kills HRASV12-expressing BJeLR cells. BJeLR (HRASV12) viability, CellTiter-Glo ATP luminescence, 48 h. inhibition, % (test concentration not listed). 0.17% of 300,000 active. AID 1554; in the data active = inhibition above about 50%
Active calls of the source: *; x = no result given. Shown are actives, neighbours in structure and some others; about 1.1% of the full set was active somewhere.

SMILES | MazF activator | PrPC TRFRET | PrP 5UTR inh | BJeLR viability
O=c1oc(/C=C/c2ccco2)nc2sc3c(c12)CCC3 | 141* | 1 | -42 | 4
C#CCn1c(=NC(=O)c2sc3ccccc3c2Cl)sc2cc(S(N)(=O)=O)ccc21 | 63* | -4 | -1 | 4
C[C@H](O)[C@@H]1CN2CCc3c([nH]c4c(-c5ccccc5)cccc34)[C@@H]2C[C@@H]1N(C)C(=O)Nc1ccccc1 | x | -17 | x | x
Cc1ccc(NC(=O)CN(C)S(=O)(=O)c2cccc3nsnc23)cc1 | -3 | -30 | -12 | 2
O=C(/C=C/c1ccc(F)cc1)NNC(=O)CCN1CCN(Cc2ccccc2)CC1 | -9 | -12 | -7 | 55*
CCOC(=O)CC[C@@H]1CC[C@]2(CCCN(C(=O)c3ccco3)C2)O1 | x | -4 | x | x
O=[N+]([O-])c1ccc(/C=N/n2cnc3ccccc32)s1 | 189* | 0 | -22 | 5
Nc1nc(N)c2c(ccc3nccc32)[nH]1 | -5 | 5 | 5 | 66*
CN1/C(=C\C(=S)NC(=O)c2ccc([N+](=O)[O-])cc2)C(C)(C)c2ccccc21 | -7 | 5 | 3 | -4
N#C/C(=C\c1cn(-c2ccccc2)nc1-c1cc2ccccc2o1)c1nc2ccccc2[nH]1 | 741* | -6 | 5 | 17
O=C1C=CC(=O)N1c1ccc(Sc2ccc([N+](=O)[O-])cc2)cc1 | x | x | x | 64*
Cc1cc(NC(=O)CSc2ccccc2)no1 | -16 | 4 | -12 | 0
COc1cccc(CNC(=O)[C@H]2CCCN2C(=O)C2CCCN2C(=O)c2ccc(OC)c(F)c2)c1 (stereo partly drawn) | x | -2 | x | x
Cc1cn(-c2cc(NC(=O)c3ccc(C)c(Nc4nccc(-c5cccnc5)n4)c3)cc(C(F)(F)F)c2)cn1 | x | 0 | x | x
COc1ccc(/C=C/C(=O)c2cc(F)ccc2OC(=O)c2ccccc2)cc1OC | -7 | -7 | 1 | 26
CCOC(=O)CN1C(=O)[C@]2(OCCC=C[C@H]2C)c2cc(OC)ccc21 | x | -2 | x | x
O=C(N/N=C/c1c(O)ccc2ccccc12)c1cccc(C(F)(F)F)c1 | 75* | -3 | 36 | 40
C[C@@H]1COc2cc(N3CCCC3)ccc2S(=O)(=O)N1 | x | 2 | x | x
Cc1cccc(NC(=O)CN2C(=O)S/C(=C\c3ccc(-c4cccc(C(=O)O)c4C)o3)C2=O)c1 | -51 | -7 | -26 | -3
CN(C)c1ccc(/C=C2\SC(=S)N(Nc3ncc(C(F)(F)F)cc3Cl)C2=O)cc1 | 52* | 4 | -22 | -3
COCc1cc(N2CCN(C(=O)OC(C)(C)C)C[C@H]2C)ccc1N1C[C@@H](C)O[C@@H](C)C1 | x | 8 | x | x
Cc1cc(NC(=O)/C(C#N)=C\c2ccc(-c3ccc(SC(F)F)cc3)o2)n(-c2ccccc2)n1 | 432* | 4 | -17 | x
CCN1/C(=C2\OC(=S)N(C)C2=O)C=Cc2ccccc21 | 656* | -1 | 22 | 4
COC1C(OC(=O)c2ccc(C)[nH]2)C(O)C(Oc2ccc3c(O)c(NC(=O)c4ccc(O)c(CC=C(C)C)c4)c(=O)oc3c2Cl)OC1(C)C (stereo not drawn) | 55* | 2 | -4 | x
Cc1cc(C)c(C2=NOC3c4ccccc4OCC23)c(C)c1 (stereo not drawn) | x | -2 | x | x
SMILES | MazF activator | PrPC TRFRET | PrP 5UTR inh | BJeLR viability
O=c1c2[nH]c3ccccc3c2ncn1CCC1=CCCCC1 | -3 | 0 | -23 | 4
COc1ccccc1/C=C1/SC(=S)N(CCC(=O)Nc2cccnc2)C1=O | 435* | -1 | -16 | 10
CN1C(=O)[C@@]2(O[C@H]3C=CC=CN3C3=C2C(=O)CCC3)c2cc([N+](=O)[O-])ccc21 | x | -5 | x | x
CSc1nnc(NC(=O)c2ccc3c(c2)OCO3)s1 | 0 | -2 | 63* | 9
COC(=O)C1=C(C)N(Cc2ccccc2C(F)(F)F)C(=NCc2ccc(C(F)(F)F)cc2)NC1c1cccc(F)c1 (stereo not drawn) | x | -1 | x | x
Cc1cc(C)c(C)c(C(=O)c2ccccc2C(=O)O)c1C | 4 | 8 | -34 | -2
O=C1c2cccnc2-c2ncccc21 | 8 | -6 | 1 | 0
COc1ccccc1CNC(=O)CCCc1cn(C)c2ccccc12 | -5 | -10 | 3 | -3
C#CCN1C(=O)S/C(=C\c2cc3c(cc2OC)OCO3)C1=O | 196* | 6 | -33 | -1
COc1cc2c(c(OC)c1OC)-c1ccc(O)cc1[C@@H](NC(C)=O)CC2 | 3 | 10 | 68* | 32
Cc1ccc(Cc2c(-c3cccc(Br)c3)nc3c4ccccc4ccn23)cc1 | x | 5 | x | x
C[C@H]1CN([C@@H](C)CO)C(=O)CCCn2cc(nn2)CO[C@@H]1CN(C)S(=O)(=O)c1ccc(F)cc1 | x | -4 | x | x
O=S1(=O)CCSC[C@@H](CN2CCCC2)N1 | x | 12 | x | x
COC(=O)c1cc2c(c3c4ccccc4n(S(=O)(=O)c4ccc(OC)cc4)c13)C(=O)N(C)C2 | x | 0 | x | x
CCCCCCCCN1C(=O)[C@@H](CC(=O)NCC23CC4CC(CC(C4)C2)C3)C[C@@]2(C(=O)OC)C1=C[C@H](C(C)(C)C)O[C@@H]2C | x | -3 | x | x
O=c1c(Cc2ccc(Cl)cc2)c(O)ccn1Cc1ccccc1 | 8 | 5 | -23 | 3
O=C(NCc1ccccc1)c1cc(S(=O)(=O)N2CCOCC2)ccc1F | 50* | 6 | -16 | 1
O=C(Cc1cccs1)Nc1nc(-c2ccc(F)c(F)c2)cs1 | 4 | 23 | -22 | -6
O=C(Nc1cccc(Cl)c1)c1ccc(NCC2CCCO2)c([N+](=O)[O-])c1 (stereo not drawn) | 67* | -2 | -49 | 5
Cc1nc2ccc(C(=O)OCc3ccccc3Br)cc2nc1C | 60* | -3 | -46 | 1
COc1ccc(NC(=O)Nc2cccc([N+](=O)[O-])c2)cc1Cl | 106* | -2 | -34 | 10
Cc1ccc(C)c(NS(=O)(=O)c2cc(C(=O)NCc3ccncc3)ccc2C)c1 | 4 | 1 | -17 | -6
COc1cc2[nH]c(=O)n(Cc3ccc(C(=O)NC4CCCC4)cc3)c(=O)c2cc1OC | 88* | 4 | -13 | 2
O=C1c2cccc3c(O)ccc(c23)C(=O)N1Cc1ccccc1 | 380* | -11 | 1 | -6
CCC(C)n1ncn(-c2ccc(N3CCN(c4ccc(OCC5COC(Cn6cncn6)(c6ccc(Cl)cc6Cl)O5)cc4)CC3)cc2)c1=O (stereo not drawn) | 1 | -3 | 14 | 6
SMILES | MazF activator | PrPC TRFRET | PrP 5UTR inh | BJeLR viability
COc1ccc(S(=O)(=O)Nc2ccc3c(c2)C(=O)N([C@H](C)CO)C[C@H](C)[C@@H](CN(C)S(=O)(=O)c2cccs2)O3)cc1 | 54* | -5 | 7 | x
CCOC(=O)CSc1nc2ccccc2c(=O)[nH]1 | 6 | 5 | -64 | 5
CCOc1ccccc1N1CCN(c2nc3ccccc3nc2C(C#N)C(=O)OC)CC1 (stereo not drawn) | -4 | -8 | -10 | -8
COc1ccccc1-c1cccc2[nH]c3c(c12)CCN1C(=O)[C@H]2[C@H](C)ON(C)[C@H]2C[C@@H]31 | x | 11 | x | x
CNC(=S)N/N=C/c1ccc(-c2ccc(C(=O)O)cc2)o1 | -4 | -7 | 9 | 52*
COc1ccc2c(c1)N=C(c1[nH]c3ccccc3c1CCN1C(=O)c3ccccc3C1=O)[C@]2(O)CCN1C(=O)c2ccccc2C1=O | x | -13 | x | x
COc1cc(C(C)=O)ccc1Oc1ncnc2c1cnn2-c1ccccc1 | 60* | -4 | -4 | 1
Cc1ccc(NCc2nnc(SCC(=O)c3ccc4c(c3)OCCO4)o2)c(C)c1 | 52* | 1 | -13 | 9
